# Hits are enriched below; roughly 11% of the tested compounds scored in any of these assays.
# PLK1 PBD block = PLK1 (human) polo-box domain binding inhibition; Plk1 PBD binding of FITC phosphopeptide, fluorescence polarization; Potency, µM, for the others: max response, negative = inhibition, actives largely listed as inhibitors; 2.8% of 360,000 active; note: series mostly up to about 57 µM; % is set by controls: 0 for no effect and ±100 for the full control effect; nearly all actives have a fitted effect of over 65% in size
# BAZ2B block = inhibitors of human BAZ2B bromodomain; Potency, µM (doses to about 114 µM), for inactives: at the highest dose activity change, negative = inhibition, usual class: inhibitors; AlphaScreen BAZ2B-H3K14Ac peptide displacement; 4.4% of 360,000 active; note: % is set by controls: 0 for no effect and ±100 for the full control effect; nearly all actives have a fitted effect of over 60% in size
#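 BAZ2B (50 nM) with biotin-H3(5-23)K14Ac peptide (50 nM) in PBS pH 7.4, 0.01% Tween-20, preformed 30 min, then compound 30 min at room temperature; top concentration 110uM. AlphaScreen streptavidin donor/nickel chelate acceptor beads (10 ug/mL final), 20 min dark, signal read.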
# G9a block = G9a (human) methyltransferase inhibition; G9a H3K9 monomethylation, AlphaScreen, 2 h; Potency, µM (series often up to 102 µM), inactives show at the top dose activity, negative = inhibition, usual class: inhibitors; 8.8% of 350,000 active; AID 504332; note: % is set by controls: 0 for no effect and ±100 for the full control effect; nearly all actives have a fitted effect of over 75% in size
#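 Chemiluminescent proximity detection of H3K9 monomethylation, read after 10 min bead incubation in the dark. Reaction: 20 nM G9a, 500 nM biotin-H3K9 peptide, 20 uM SAM cofactor, 2 h, room temperature, following 15 min enzyme-compound preincubation.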
# JMJD2A Tudor = JMJD2A Tudor domain (human) inhibition. O75164. 4.4% of 390,000 active. AlphaScreen JMJD2A-Tudor / H3K4me3 peptide binding. Potency, µM (titrated, usually from 114 µM), for the others: at the top dose activity change, negative = inhibition, most hits filed as inhibitors; note: % is set by controls: 0 for no effect and ±100 for the full control effect; nearly all actives have a fitted effect of over 50% in size
# Target sequence (O75164 whole entry, looked up, the tested form may be a part): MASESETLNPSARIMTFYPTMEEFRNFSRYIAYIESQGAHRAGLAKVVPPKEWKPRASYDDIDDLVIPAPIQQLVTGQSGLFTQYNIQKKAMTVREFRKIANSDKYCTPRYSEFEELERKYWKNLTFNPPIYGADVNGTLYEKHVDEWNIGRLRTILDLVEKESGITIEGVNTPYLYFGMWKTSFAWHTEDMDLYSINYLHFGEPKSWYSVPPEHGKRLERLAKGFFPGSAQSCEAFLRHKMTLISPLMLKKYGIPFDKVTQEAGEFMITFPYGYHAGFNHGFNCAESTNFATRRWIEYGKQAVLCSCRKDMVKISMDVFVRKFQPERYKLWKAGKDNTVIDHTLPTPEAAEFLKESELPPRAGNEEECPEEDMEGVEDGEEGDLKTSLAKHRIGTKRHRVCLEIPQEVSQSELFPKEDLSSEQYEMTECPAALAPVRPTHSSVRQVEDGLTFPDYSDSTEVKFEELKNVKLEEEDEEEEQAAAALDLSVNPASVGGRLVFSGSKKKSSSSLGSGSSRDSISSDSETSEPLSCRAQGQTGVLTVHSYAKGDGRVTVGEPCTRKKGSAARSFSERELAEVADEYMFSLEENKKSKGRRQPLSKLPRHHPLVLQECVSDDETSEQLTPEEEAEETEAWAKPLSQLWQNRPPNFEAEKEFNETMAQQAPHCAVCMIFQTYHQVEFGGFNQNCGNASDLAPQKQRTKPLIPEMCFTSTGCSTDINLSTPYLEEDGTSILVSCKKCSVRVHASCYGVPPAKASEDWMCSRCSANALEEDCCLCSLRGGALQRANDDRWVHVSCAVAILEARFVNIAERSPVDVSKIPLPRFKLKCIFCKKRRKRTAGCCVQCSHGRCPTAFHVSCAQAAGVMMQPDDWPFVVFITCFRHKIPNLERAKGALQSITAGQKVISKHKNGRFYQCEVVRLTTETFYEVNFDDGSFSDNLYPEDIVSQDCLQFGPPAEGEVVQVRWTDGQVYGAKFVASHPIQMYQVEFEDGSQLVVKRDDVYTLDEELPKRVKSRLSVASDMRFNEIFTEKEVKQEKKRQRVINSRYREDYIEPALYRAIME
# VDR inh = blocks the human vitamin D receptor. P11473. 0.93% of 400,000 active. Potency, µM, for the others: max response, negative = inhibition, hits mostly inhibitors. VDR-SRC2-3 peptide fluorescence polarization, 2 h. AID 504847; note: % is set by controls: 0 for no effect and ±100 for the full control effect
#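 The screen uses fluorescence polarization to detect compounds that interfere with recruitment of the SRC2-3 coactivator peptide to VDR; plates are read after 2 h at room temperature.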
# HP1b binding inh = blocks HP1-beta chromodomain binding to methylated histone tails | AlphaScreen HP1-beta / biotin-H3K9me3 peptide binding | 0.56% of 390,000 active | Potency, µM (titrated, usually from 114 µM), without a hit: at the top dose activity change, negative = inhibition, most hits filed as inhibitors; note: nearly all actives have a fitted effect of over 70% in size
#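 HP1-beta protein (50 nM final) preincubated 30 min at room temperature with biotinylated H3(1-18)K9me3 peptide (50 nM) in PBS pH 7.4, 0.01% Tween-20, then compound added for 30 min. AlphaScreen streptavidin donor/nickel chelate acceptor beads (10 ug/mL final), 30 min dark, luminescence read.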
# * hit, by the source's call; ? = inconclusive; . = not tested or not shown; ! = not active in a repeat; [ ] = remark or other dose. Calls come from the whole dose curve; as a rule, active = well fitted curve in the direction sought with a large enough effect; inconclusive = small, poorly fitted or top-dose-only effect, or another doubt; inactive = no such curve, though single readings can be large; an effect the other way counts as inactive or inconclusive. Potency is the fitted concentration of half-maximal effect.
SMILES,PLK1 PBD block,BAZ2B block,G9a block,JMJD2A Tudor,VDR inh,HP1b binding inh
COc1ccc(CC(=O)Nc2ccc3nc(C)sc3c2)cc1OC,-2%,-4%,20µM*,-6%,7%,36%
Cc1ccc(C(OCC(O)CNC(CO)C(O)c2ccc([N+](=O)[O-])cc2)c2ccccc2)cc1 (stereo not given),-5%,50µM*,13µM*,40µM*,13%,?
CCOc1ccc(N2C(=O)CC(NCCc3ccncc3)C2=O)cc1 (stereo not given),-3%,13%,3%[59 µM],?,20%,27%
O=C(O)c1cnc2[nH]c3ccccc3n2c1=O,-14%,-35%,50µM*,?,-9%,0%
COc1ccc(CC(=S)N2CCOCC2)cc1,7.5µM*,-1%,?,-19%[57.1 µM],-15%,?
Cc1nnc(NN2CCOCC2)[nH]c1=O,-12%,3%,-18%,-11%,1%,20%
Cc1cc(Cl)ccc1NNC(=O)CCc1ccccc1,-2%,-17%,28µM*,-13%,-18%,17%
Cc1cc(C)c(NC(=O)C(C)n2nnc3sc(-c4ccccc4)cc3c2=O)c(C)c1 (stereo not given),.,?,10µM*,?,-3%,33%
O=S(=O)(CS(=O)(=O)Oc1ccccc1)Oc1ccccc1,21µM*,.,.,-10%,-21%,?
CCNC(=O)C1CCCN(Cc2ccc(C)c3ccccc23)CC1 (stereo not given),1%,.,.,.,.,.
O=c1c2c([nH]c3ccc(Br)cc13)CCCC2,-3%,-5%,?,-12%,11%,21%
CCCCCCCc1nc2nc(C)c(Br)c(=O)n2[nH]1,27µM*,-24%,-48%,28µM*,-7%,1%
O=C(O)c1cccc(NC2=C(N3CCOCC3)C(=O)c3ccccc3C2=O)c1,-18%,?,2.8µM*,-23%,71µM*,-4%
Cc1cccc(N2CCN(C(=S)c3ccc([N+](=O)[O-])cc3)CC2)c1,4.7µM*,11µM*,4µM*,40µM*,?,32µM*
CCN(CC)S(=O)(=O)c1cccc(C(=O)NCCc2ccccc2)c1,-7%,.,.,-7%,4%,29%
CC(C)c1ccc(S(=O)(=O)c2cn(Cc3ccc(F)cc3)c3cc4c(cc3c2=O)OCO4)cc1,.,7%,-10%[59 µM],.,.,.
NC(=O)N1CCC2(CC1)NC(=O)N(c1ccccc1)N2,-6%,-16%,7.9µM*,-4%,3%,34%
O=C(NCCOc1ccccc1)C1CCCCC1,4%,-3%,0%,-11%,-5%,37%
COc1ccccc1NS(=O)(=O)c1cc(NC(=O)c2ccc(NC(C)=O)cc2)ccc1N1CCOCC1,27µM*,.,.,?,?,?
C=CCOc1ccccc1C(=O)/C=C1/C(=O)Nc2ccccc21,?,-34%,?,?,22µM*,-13%
O=C1CCC(C(=O)N2CCc3c(Cl)cccc3C2)CN1CCCN1CCOCC1 (stereo not given),2%,-12%,40µM*,-1%,-4%,37%
CCOC(=O)CSc1nc(-c2ccncc2)ccc1C#N,?,-4%,8%[59 µM],-5%[11.4 µM],-17%,-4%
CCOC(=O)N1CCc2c(sc(NC(=O)c3ccc(S(=O)(=O)N4CCCC4)cc3)c2C#N)C1,-23%,10%,?,-20%,?,44%
COc1ccccc1CN1CCC(CNC(=O)c2cnn(-c3ccc(Cl)cc3)c2C2CCN(C(=O)OC(C)(C)C)CC2)CC1,.,3%[57.1 µM],-27%[59 µM],-31%,6%,25%
Cc1ccccc1OCC(=O)NCCCNC(=O)c1cccnc1,-6%,4%,12%,-7%,?,24%
SMILES,PLK1 PBD block,BAZ2B block,G9a block,JMJD2A Tudor,VDR inh,HP1b binding inh
CCOC(=O)CC1C(=O)NCCN1C(=S)NC(=O)c1ccc(C)c(Br)c1 (stereo not given),-5%,.,.,.,.,.
CC(C)CC(C)N1CCC(n2nccc2NC(=O)CCc2ccccc2)CC1 (stereo not given),-5%,-19%,-1%,-5%,-4%,25%
Cc1csc(NC(=O)COc2ccc3c(C)cc(=O)oc3c2)n1,-4%,7%,-4%[59 µM],-3%,-7%,23%
CC[C@@H]1OC(=O)[C@H](C)[C@H](O[C@@H]2C[C@](C)(OC)[C@H](O)[C@H](C)O2)[C@H](C)[C@H](O[C@@H]2O[C@@H](C)C[C@@H](N(C)C)[C@@H]2O)[C@](C)(O)C[C@H](C)C(=NOCOCCOC)[C@H](C)[C@H](O)[C@]1(C)O,.,.,31%[21.5 µM],.,-1%,.
Cc1cc(C)n2ncnc2n1,-5%,?,50µM*,-3%,9%,27%
CC(/C=N/NC(=O)c1ccco1)=C\c1ccccc1,1%,.,-36%,?,11%,15%
CSc1ccccc1NC(=O)CNCCCN1CCOCC1,?,56µM*,3.5µM*,0.11µM*,-25%,-26%[57 µM]
COC(CNC(=O)c1ccc2nc(-c3ccccc3)c(-c3ccccc3)nc2c1)OC,?,?,0%,-30%,-11%,-5%
COc1cccc(C2C(C(C)=O)=C(O)C(=O)N2CCNCCO)c1 (stereo not given),.,-17%,24%[12.7 µM],.,.,.
CCOc1ccc(C2c3[nH]c4ccccc4c3C[C@H]3C(=O)N(C4CC4)CC(=O)N23)cc1OC (stereo not given in full),1%,?,-15%,-2%,-1%,16%
Cc1cccc(NC(=S)NC2CCCC2)n1,-16%,?,-117%,-27%,4%,29%
O=C(Nc1sc2c(c1C(=O)O)CCC2)c1ccccc1,?,79µM*,?,?,8%,-22%
COC(=O)c1sc(NC(=O)c2ccc([N+](=O)[O-])o2)c(C#N)c1C,?,?,13µM*,?,2%,?
COc1ccc(/C=C2\SC(=S)N(NS(=O)(=O)c3ccc(C)cc3)C2=O)c(OC)c1,?,?,-46%,56µM*,-14%,-19%[57 µM]
COc1ccccc1OCCCCN1CCCCC1,-5%,-35%,25%,-9%,-8%,10%
CC(C)N(Cc1ccccc1)C(=O)COC(=O)c1cnc(Cl)c(Cl)c1,-9%,.,.,6%,2%,37%
CCOc1cc(C(=S)N2CCCC2)ccc1O,19µM*,8%,.,-6%,?,?
CCOC(=O)C1=C(CS(=O)(=O)c2ccc(F)cc2)NC(=O)NC1c1cc(OC)c(O)c(OC)c1 (stereo not given),2%,1%,7%,-4%,1%,26%
